High-throughput results deposited in PubChem BioAssay by National Center for Advancing Translational Sciences (NCATS).
Sampled rows, rich in hits. Any-hit rate of the full collection: about 4.2%.
uPA surface inh: cell surface uPA generation inhibition | cell surface uPA generation assay, qHTS | Potency, µM (titrated, usually from 38.3 µM), for the others: top-dose activity change, negative = inhibition, usual class: inhibitors | 330,000 compounds, 0.31% hits | AID 540303; active = well fitted inhibition curve with a large enough effect; inconclusive = small, poorly fitted or top-dose-only effect; inactive = no such curve, though single readings can be large or run the other way; tested in mouse RAW 264.7 cells; also: potency is read from the fitted curve at half-maximal effect; % is scaled to controls: 0 for no effect and ±100 for the full control effect; nearly all actives have a fitted effect of over 55% in size
Sfp inh: Sfp phosphopantetheinyl transferase inhibition. Q9F4F7. AID 1490. Potency, µM, inactives show largest response in the series, negative = inhibition, hits mostly inhibitors. 310,000 compounds, 3.5% hits. Biochemical Sfp PPTase activity, qHTS;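 also: the enzyme is Sfp with the accession as filed and its product quenches rhodamine fluorescence; potency is read from the fitted curve at half-maximal effect; 0% = enzyme reaction without inhibitor and -100% = no enzyme wells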
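With Hepes-Na pH 7.6 buffer containing 10 mM MgCl2, Sfp (15 nM) modified BHQ-2-YbbR (12.5 uM) using rhodamine-CoA (5 uM). Two reads 30 minutes apart at 525/598 nm yielded each well's rate.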
TCR act: activators of T cell receptors | primary human leukocytes, anti-CD3, IL-2 HTRF, 48 h | Potency, µM (series often up to 9.22 µM), inactives show at the top dose activation of IL-2 secretion, most hits filed as activators | 330,000 tested, under 10 active; also: % of control where 0% means no effect
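Human primary leukocytes + a-CD3 beads + cpd, 48 hr; IL-2 in supernatant by HTRF (ex 320nm / em 665nm). No co-stimulatory signal supplied.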
ClpP mod: qHTS Assay for Activators of ClpP; ATP-dependent Clp protease proteolytic subunit (Bacillus subtilis (strain 168)), P80244; purified B. subtilis ClpP, FRET peptide cleavage, 20 min; Potency, µM (top dose mostly 57.5 µM), without a hit: top-dose activity change, negative = active; 340,000 compounds, 1.9% hits; AID 651965, 2013; active = well fitted falling curve with a large enough effect; inconclusive = small, poorly fitted or top-dose-only effect; inactive = no such curve, though single readings can be large or run the other way; also: potency is read from the fitted curve at half-maximal effect; the source files actives as falling curves though it sought activators and does not explain the sign; nearly all actives have a fitted effect of over 65% in size
Target sequence (P80244 whole entry, looked up): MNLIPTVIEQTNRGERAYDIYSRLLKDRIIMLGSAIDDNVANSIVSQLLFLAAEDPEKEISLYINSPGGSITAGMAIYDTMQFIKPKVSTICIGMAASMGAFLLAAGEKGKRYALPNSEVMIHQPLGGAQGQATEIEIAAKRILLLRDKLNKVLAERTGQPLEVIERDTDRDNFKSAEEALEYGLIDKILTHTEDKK
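FRET quenching reversal measured ClpP activation: 10 microg/mL B. subtilis ClpP at pH 8 with the FRET-FV decapeptide, read at 430 nm after 320 nm excitation. The 20-min minus 0-min signal was scaled between DMSO/no-enzyme wells and ADEP (5.8 microM final).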
* = called active by the depositor; ? = inconclusive; . = no result given; [ ] = another dose, or the depositor's remark. Unless noted, calls follow the shape of the dose curve; as a rule, active = well fitted curve in the direction sought with a large enough effect; inconclusive = small, poorly fitted or top-dose-only effect, or another doubt; inactive = no such curve, though single readings can be large; an effect the other way counts as inactive or inconclusive.

SMILES	uPA surface inh	Sfp inh	TCR act	ClpP mod
CCn1nc(C)c(CCN(C)C(=O)Nc2cc(OC)c(OC)c(OC)c2)c1C	.	.	.	-1%
NS(=O)(=O)c1ccc(-c2ccc(C=O)o2)cc1	-5%	12%	-3%	.
CCOc1ccc(N2C(=O)C3C(c4ccccc4)=NN(c4ccccc4)C3C2=O)cc1 (configuration not stated)	8%	11%	-3%[46.1 µM]	11µM*
CCOc1ccc(NC(=S)NC(=O)c2ccco2)cc1	-21%	56µM*	-5%	2%
COc1ccccc1NC(=O)Cn1c(C)cc(C)c(C#N)c1=O	.	.	.	-22%
CCOc1cccc(NC(=O)c2cccc(F)c2)c1	?	24%	-4%	-1%
COc1ccc(NC(=O)C(CC(C)C)NS(=O)(=O)c2ccc3c(c2)oc(=O)n3C)cc1Cl (configuration not stated)	.	.	.	-1%
O=C(NC(=S)NNC(=O)c1ccccc1[N+](=O)[O-])c1ccc(Br)cc1	5%	79µM*	-2%	.
CCOCCCn1cnc2c3cc(F)ccc3n(C)c2c1=O	-7%	1%	5%	4%
CCC(C)NCCCOc1ccc(C)cc1OC (configuration not stated)	2%	-6%	1%	.
Cc1cccc(N(C)S(=O)(=O)c2ccc3c(c2)C(C)(C)C(=O)N3C)c1	7%	7%	16%	2%
CN(C)CCCn1c(SCC(=O)Nc2nc(-c3cccc(Br)c3)cs2)nc2ccccc2c1=O	-1%	45µM*	4%	.
CCOc1ccc2c(c1)N(C(=O)CN1C(=O)CCC1=O)C(C)(C)C=C2C	-3%	23%	1%	32µM*
CCOc1cc(N2CCOCC2)c(OCC)cc1NC(=O)c1ccc(OC)cc1	-4%	5%	8%	.
Cc1ccc(Nc2c(-c3ccco3)nc3ccccn23)cc1	-1%	?	-2%[46.1 µM]	25µM*
COc1ccc2c(c1OC)C(Cc1ccccc1)N1CCc3cc4c(cc3C1C2)OCO4 (configuration not stated)	.	56µM*	.	.
Cc1noc(C)c1-c1cc(N(C)Cc2ccco2)ncn1	.	56µM*	.	.
Cc1[nH]c2ccccc2c1C(c1ccccn1)c1c(C)[nH]c2ccccc12	5%	40µM*	3%	1%
CN(C)/C=C/c1c([N+](=O)[O-])c2ccc(O)cc2n1-c1ccccc1	3%	2.5µM*	-13%	.
Cc1ccc(S(=O)(=O)N2[C@H](CC(=O)c3cccc4ccccc34)OC[C@@H]2C)cc1	.	.	.	2%
c1ccc(OCCn2c(-c3ccco3)nc3ccccc32)cc1	-18%	50µM*	3%	-29%
COc1ccc(S(=O)(=O)N(CCc2ccccc2)CC(=O)NCc2ccc(C)cc2)cc1	.	.	.	-7%
O=C(COC(=O)c1cc(S(=O)(=O)N2CCOCC2)ccc1O)NCC1CCCO1 (configuration not stated)	2%	9%	3%	35µM*
COC(=O)[C@@]12C[C@@H](CC(=O)N3CCN(C(=O)c4ccco4)CC3)C(=O)N(Cc3cccc4ccccc34)C1=CCC(C)(C)C2	.	.	.	-1%
O=C(c1ccc2c(c1)N(Cc1ccccc1)CCS2)N1CCCCC1	-4%	40µM*	2%	4%
SMILES	uPA surface inh	Sfp inh	TCR act	ClpP mod
COc1cc(OC)cc(C(=O)NCC(=O)N2CC=C(c3ccccc3)CC2)c1	4.5µM*	.	12%	-5%
O=C(Nc1ccc(Cl)cc1)c1ccc(OCC2CCCO2)cc1 (configuration not stated)	.	9%	-2%	14µM*
CCOC(=O)/C(C#N)=C1/CCCCCN1C	1%	-1%	-8%	1%
COc1ccccc1Nc1nc(C)cc(C)n1	-4%	16%	0%	18µM*
O=C(O)/C=C/C(=O)NNc1ncnc2ccccc12	9%	56µM*	-3%	-2%
C=CCc1cccc2cc(C(=O)Nc3ccc(F)cc3)c(=O)oc12	-16%	11%	4%	0%
CCc1nnc(SCc2ccc(OC)cc2)c2cc3sc(C)cc3n12	.	.	.	-1%
O=C(Nc1cccc(Cl)c1)N1CCN2C(=O)c3ccccc3C12c1ccccc1 (configuration not stated)	6%	17%	0%	16µM*
O=c1c(Br)c(Br)cnn1-c1ccccc1	2%	27%	5%	.
CCOC(=O)CSc1nnc(-c2ccc(OC)cc2)o1	.	.	.	-1%
COc1ccc2nc(SC(C(=O)c3ccccc3)c3ccccc3)nc(C)c2c1 (configuration not stated)	-3%	4%	-4%[46.1 µM]	.
CCCc1cc(=O)n2[nH]c(-c3ccc(C)cc3)cc2n1	-8%	13%	2%	14µM*
CCc1cccc(C)c1NC(=O)c1cc(S(=O)(=O)N2CCOCC2)cn1C	.	.	.	2%
COc1ccc2[nH]c(=O)c(C(c3nnnn3C3CCCCC3)N3CCN(C)CC3)cc2c1 (configuration not stated)	.	-8%	-4%	32µM*
O=C(O)CCN1C(=O)c2ccc(Oc3ccc([N+](=O)[O-])cc3)cc2C1=O	2%	11%	.	-1%
Cc1cc(OCC(=O)NNC(=O)c2ccncc2)cc(C)c1Cl	-8%	10%	-3%	0%
CCc1ccc(OCC(=O)Nc2ccc(N3CCN(S(C)(=O)=O)CC3)cc2)cc1	1%	5%	.	0%
C=C[C@](C)(O)CCC1C(=C)CC(OC(C)=O)C2C(C)(C)CCCC12C (some centres not stated)	.	2%	.	.
CC(=O)NNC(=O)c1csc(-c2csc(C)n2)n1	0%	?	9%	32µM*
C=CCN1C(c2ccccc2)=CS/C1=C(\C#N)c1nnc2n1CCCCC2	12%	63µM*	1%	-1%
COCc1cc(=O)n2[nH]c(C(C)(C)C)cc2n1	-1%	3%	-8%	.
CCc1cccc(C)c1NC(=O)C1CCN(S(=O)(=O)Cc2ccccc2)CC1	.	.	.	0%
O=c1oc2c3c4c(cc2c2c1CCC2)OCCN4CCC3	0%	0%	-5%	18µM*
Cc1ccc(-n2cnc3cc(NCc4cccs4)ccc32)cc1	-2%	?	-3%	22µM*
COc1ccc(CCNC(=S)Nc2ccc(S(=O)(=O)Nc3ncccn3)cc2)cc1OC	5%	15%	11%	-1%
CSc1ncc(C(=O)NCc2ccc(F)cc2)c(-c2ccccc2)n1	.	.	.	-2%
C[C@H]1[C@H](C)CC[C@]2(C)CC[C@]3(C)C(=CC[C@@H]4[C@@]5(C)CC[C@@H](O)[C@](C)(C(=O)O)[C@@H]5CC[C@]43C)[C@H]12	.	6%	.	.
